Reference: PubChem BioAssay (EPA / NIEHS)
Activity calls are given as the source filed them. Rule for the calls: active = hit-call score of the fitted dose curve at least 0.9, where 1 is the maximum; inactive = score below 0.9.

Legend:
Details in all cases: mRNA level, 48 h; actives raise or lower the signal
[1] = read-out: growth arrest and DNA damage 45 (GADD45A), GADD45A (gene 1647); assay: LTEA_HepaRG_GADD45A: Life Technologies and Expression Analysis (LTEA) Assay for growth arrest and DNA damage 45 (GADD45A) using HepaRG (AID 2283458)
In short: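 Eight-point concentration-response in HepaRG cells: 48 h chemical exposure, 0.5% DMSO vehicle, top dose 100 uM. Normalized qRT-PCR mRNA readout with bidirectional fitting relative to DMSO.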

[2] = read-out: Forkhead box O3 (FOXO3), FOXO3 (gene 2309); assay: LTEA_HepaRG_FOXO3: Life Technologies and Expression Analysis (LTEA) Assay for Forkhead box O3 (FOXO3) using HepaRG (AID 2283459)
In short: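 Gene-expression endpoint: FOXO3 transcript level by qRT-PCR in HepaRG cultures treated 48 h with chemicals up to 100 uM (half-log, 0.5% DMSO vehicle).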

[3] = read-out: ABC Transporter (ABCB1), ABCB1 (gene 5243); assay: LTEA_HepaRG_ABCB1: Life Technologies and Expression Analysis (LTEA) Assay for ABC Transporter (ABCB1) using HepaRG (AID 2283460)
In short: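 Human liver HepaRG line treated 48 h with up to 100 uM compound (eight half-log points, 0.5% DMSO); ABCB1 mRNA change fitted bidirectionally against DMSO controls.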

[4] = read-out: growth arrest and DNA damage 45 (GADD45B), GADD45B (gene 4616); assay: LTEA_HepaRG_GADD45B: Life Technologies and Expression Analysis (LTEA) Assay for growth arrest and DNA damage 45 (GADD45B) using HepaRG (AID 2283461)
In short: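 Values are bidirectional concentration-response fits against 0.5% DMSO controls. Underlying data: qRT-PCR mRNA levels in human HepaRG liver cells treated 48 h in serum-free induction medium, eight concentrations topping at 100 uM.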

[5] = read-out: ABC Transporter (ABCC3), ABCC3 (gene 8714); assay: LTEA_HepaRG_ABCC3: Life Technologies and Expression Analysis (LTEA) Assay for ABC Transporter (ABCC3) using HepaRG (AID 2283462)
In short: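 Differentiated HepaRG liver cells receive test chemicals at eight concentrations (max 100 uM) for 48 h. Expression of ABCC3 is quantified by qRT-PCR against ACTB, GAPDH and POLR2A, and activity is fitted in both directions against the DMSO control.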

[6] = read-out: ABC Transporter (ABCB11), ABCB11 (gene 8647); assay: LTEA_HepaRG_ABCB11: Life Technologies and Expression Analysis (LTEA) Assay for ABC Transporter (ABCB11) using HepaRG (AID 2283463)
In short: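 Using HepaRG cultures held in 0.5% DMSO, chemicals were tested at half-log dilutions from 100 uM for 48 h. Induction or suppression of ABCB11 mRNA, normalized to ACTB, GAPDH and POLR2A, was fitted bidirectionally against vehicle.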

[7] = read-out: ABC Transporter (ABCC2), ABCC2 (gene 1244); assay: LTEA_HepaRG_ABCC2: Life Technologies and Expression Analysis (LTEA) Assay for ABC Transporter (ABCC2) using HepaRG (AID 2283464)
In short: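 Gene expression of ABCC2 was determined by qRT-PCR in HepaRG cells exposed 48 h to chemicals (highest 100 uM, half-log dilutions). Activity was fitted in both directions relative to 0.5% DMSO vehicle.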

[8] = read-out: Broad substrate specificity ATP-binding cassette transporter ABCG2 (Homo sapiens) (UniProt Q9UNQ0); assay: LTEA_HepaRG_ABCG2: Life Technologies and Expression Analysis (LTEA) Assay for ABC Transporter (ABCG2) using HepaRG (AID 2283465)
In short: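 Gene expression of ABCG2 in HepaRG liver cells is quantified by qRT-PCR following 48 h exposure across an eight-point series topping at 100 uM. Values come from bidirectional fitting relative to DMSO vehicle.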

[9] = read-out: ATP-citrate lyase (ACLY), ACLY (gene 47); assay: LTEA_HepaRG_ACLY: Life Technologies and Expression Analysis (LTEA) Assay for ATP-citrate lyase (ACLY) using HepaRG (AID 2283466)
In short: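 ACLY expression changes in human HepaRG liver cells are quantified by qRT-PCR after 48 h exposure to test chemicals (maximum 100 uM, half-log steps). Values are fitted in both directions relative to 0.5% DMSO vehicle.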

[10] = read-out: Peroxisomal acyl-coenzyme A oxidase 1 (ACOX1) gene, ACOX1 (gene 51); assay: LTEA_HepaRG_ACOX1: Life Technologies and Expression Analysis (LTEA) Assay for Peroxisomal acyl-coenzyme A oxidase 1 (ACOX1) gene using HepaRG (AID 2283467)
In short: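 Human HepaRG hepatic cultures, 48 h treatment with test chemicals up to 100 uM. ACOX1 expression read by qRT-PCR relative to 0.5% DMSO vehicle.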

[11] = read-out: Alkaline Phosphatase, Placental (ALPP) gene, ALPP (gene 250); assay: LTEA_HepaRG_ALPP: Life Technologies and Expression Analysis (LTEA) Assay for Alkaline Phosphatase, Placental (ALPP) gene using HepaRG (AID 2283468)
In short: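 Expression of ALPP was quantified by qRT-PCR against three housekeeping genes in human HepaRG cultures treated for 48 h with an eight-point concentration series up to 100 uM. Activity in either direction was fitted relative to 0.5% DMSO.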

[12] = read-out: Bcl-2 (BAD) gene, BAD (gene 572); assay: LTEA_HepaRG_BAD: Life Technologies and Expression Analysis (LTEA) Assay for Bcl-2 (BAD) gene using HepaRG (AID 2283469)
In short: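 Activity values reflect up- or down-regulation of BAD mRNA in human HepaRG hepatic cells treated 48 h in serum-free medium, with eight-point half-log dosing capped at 100 uM and 0.5% DMSO vehicle.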

[13] = read-out: Bcl-2 (BAX) gene, BAX (gene 581); assay: LTEA_HepaRG_BAX: Life Technologies and Expression Analysis (LTEA) Assay for Bcl-2 (BAX) gene using HepaRG (AID 2283470)
In short: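 Human HepaRG cells treated in duplicate for 48 h across eight concentrations (max 100 uM, 0.5% DMSO); BAX expression measured by qRT-PCR.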

[14] = read-out: adenosine kinase (ADK) gene, ADK (gene 132); assay: LTEA_HepaRG_ADK: Life Technologies and Expression Analysis (LTEA) Assay for adenosine kinase (ADK) gene using HepaRG (AID 2283471)
In short: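 Following 48 h exposure of HepaRG cells in 0.5% DMSO (top concentration 100 uM, duplicate wells), ADK mRNA induction or suppression was measured by qRT-PCR, normalised to ACTB/GAPDH/POLR2A, and fitted bidirectionally relative to vehicle.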

[15] = read-out: Alpha-fetoprotein (AFP) gene, AFP (gene 174); assay: LTEA_HepaRG_AFP: Life Technologies and Expression Analysis (LTEA) Assay for Alpha-fetoprotein (AFP) gene using HepaRG (AID 2283472)
In short: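 Measures AFP mRNA change in HepaRG after 48 h chemical exposure (8 half-log concentrations, highest 100 uM, 0.5% DMSO). Fold change relative to DMSO, fitted in both directions.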

BCL2L11 (gene 10018) = assay: LTEA_HepaRG_BCL2L11: Life Technologies and Expression Analysis (LTEA) Assay for Bcl-2 (BCL2L11) gene using HepaRG (AID 2283473)
In short: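 Cells were plated, cultured 48 h, switched to serum-free induction medium, then dosed in duplicate for 48 h at eight half-log concentrations up to 100 uM. Lysates underwent RNA isolation and TaqMan qRT-PCR; gain or loss versus DMSO was fitted.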

[16] = read-out: Apolipoprotein A-V (APOA5) gene, APOA5 (gene 116519); assay: LTEA_HepaRG_APOA5: Life Technologies and Expression Analysis (LTEA) Assay for Apolipoprotein A-V (APOA5) gene using HepaRG (AID 2283474)
In short: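 Human liver HepaRG cells are treated 48 h with test chemicals (100 uM top, half-log dilutions, 0.5% DMSO). APOA5 mRNA induction or loss is measured by qRT-PCR relative to vehicle.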

[17] = read-out: Apoptosis regulator Bcl-2 (Homo sapiens) (UniProt P10415); assay: LTEA_HepaRG_BCL2: Life Technologies and Expression Analysis (LTEA) Assay for Bcl-2 gene using HepaRG (AID 2283475);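 note: BCL2 transcript by TaqMan qRT-PCR normalised to ACTB GAPDH and POLR2A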
In short: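 Each chemical was tested in duplicate on HepaRG cultures held in serum-free induction medium for 48 h, highest concentration 100 uM with half-log dilutions. Transcript levels came from multiplexed qRT-PCR, normalised to housekeeping genes; activity was scored in either direction relative to DMSO.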

[18] = read-out: Bcl-2 (BID) gene, BID (gene 637); assay: LTEA_HepaRG_BID: Life Technologies and Expression Analysis (LTEA) Assay for Bcl-2 (BID) gene using HepaRG (AID 2283476)
In short: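 Assay used HepaRG hepatic cells treated 48 h in serum-free medium with half-log dilutions from 100 uM. Endpoint: BID mRNA, qRT-PCR, normalized to ACTB/GAPDH/POLR2A.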

Caspase-3 (Homo sapiens) = Caspase-3 (Homo sapiens) (UniProt P42574); assay: LTEA_HepaRG_CASP3: Life Technologies and Expression Analysis (LTEA) Assay for cysteine-aspartic acid protease (CASP3) using HepaRG (AID 2283477)
In short: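 In HepaRG liver cells dosed for 48 h at up to 100 uM (eight-point, duplicate), CASP3 expression changes are scored by qRT-PCR. Activity is fitted in both directions with 0.5% DMSO as baseline.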

Measured: AC50

Sequence of Caspase-3 (Homo sapiens) (P42574 whole entry, looked up): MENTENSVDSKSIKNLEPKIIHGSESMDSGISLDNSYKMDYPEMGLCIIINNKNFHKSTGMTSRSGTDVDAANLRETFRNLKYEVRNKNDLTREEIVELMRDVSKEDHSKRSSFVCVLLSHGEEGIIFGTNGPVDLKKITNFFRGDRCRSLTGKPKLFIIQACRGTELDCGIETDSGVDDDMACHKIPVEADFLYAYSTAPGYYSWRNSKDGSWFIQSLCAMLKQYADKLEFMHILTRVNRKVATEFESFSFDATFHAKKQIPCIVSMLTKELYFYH
Sequence of Apoptosis regulator Bcl-2 (Homo sapiens) (P10415 whole entry, looked up): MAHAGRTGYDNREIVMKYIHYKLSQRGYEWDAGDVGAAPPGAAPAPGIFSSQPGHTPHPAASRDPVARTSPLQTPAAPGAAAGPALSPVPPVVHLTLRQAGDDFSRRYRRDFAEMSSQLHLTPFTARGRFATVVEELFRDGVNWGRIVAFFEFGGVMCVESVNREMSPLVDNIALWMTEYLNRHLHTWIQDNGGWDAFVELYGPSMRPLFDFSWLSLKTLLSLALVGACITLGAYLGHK
Sequence of Broad substrate specificity ATP-binding cassette transporter ABCG2 (Homo sapiens) (Q9UNQ0 whole entry, looked up): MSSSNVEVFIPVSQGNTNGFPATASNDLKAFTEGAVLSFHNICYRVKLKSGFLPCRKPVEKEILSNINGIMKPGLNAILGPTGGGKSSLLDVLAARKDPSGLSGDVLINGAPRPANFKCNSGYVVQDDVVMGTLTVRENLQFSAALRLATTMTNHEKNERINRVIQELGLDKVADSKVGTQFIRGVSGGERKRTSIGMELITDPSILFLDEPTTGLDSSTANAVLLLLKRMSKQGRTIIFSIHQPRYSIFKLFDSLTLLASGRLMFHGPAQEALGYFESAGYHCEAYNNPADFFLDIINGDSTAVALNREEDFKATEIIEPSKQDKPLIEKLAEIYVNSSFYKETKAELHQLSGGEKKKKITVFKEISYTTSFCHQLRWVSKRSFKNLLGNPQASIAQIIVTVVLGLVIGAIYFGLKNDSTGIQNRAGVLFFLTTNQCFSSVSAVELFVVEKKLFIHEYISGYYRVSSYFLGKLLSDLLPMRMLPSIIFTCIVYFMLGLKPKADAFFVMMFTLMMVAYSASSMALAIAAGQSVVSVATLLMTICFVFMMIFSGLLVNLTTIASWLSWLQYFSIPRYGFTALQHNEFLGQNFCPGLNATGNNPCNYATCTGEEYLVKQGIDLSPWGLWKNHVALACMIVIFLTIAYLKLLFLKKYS

COC(=O)CCCCC(=O)OC
inactive: all assays above

O=C(OCCOCCOC(=O)c1ccccc1)c1ccccc1
inactive: all assays above

Nc1cccc2c(N)cccc12
active: [2] 22.4 µM | [6] 50 µM
not listed: [15]
inactive: all other assays above

CCC(=C(c1ccc(O)cc1)c1ccc(OCCN(C)C)cc1)c1ccccc1
active: [5] 82.1 µM | [7] 86.1 µM | [14] 75.2 µM | BCL2L11 (gene 10018) 82.9 µM | Caspase-3 (Homo sapiens) 89.8 µM
not listed: [15]
inactive: all other assays above

N#C[C@@H]1CC(F)(F)CN1C(=O)CNC1CC2CCC(C1)N2c1ncccn1 (stereo partly drawn)
inactive: all assays above

COCC(C)OCC(C)O (stereo not drawn)
inactive: all assays above
